Laboratory results reported in publication PMC13494018.
A number with no mark means an inactive call. The rule behind the calls is not given here.

B1: d8r1_design_ppi_1339_dldesign_0_cycle1_af2pred (protein)
chain: AEAWLAEIREIVSRAVEAAQAGDVETLEAAVEEARALAERAPPEVRPAAENAAAFNQLLLELTKERLAEKA
B2: d8r1_design_ppi_1356_dldesign_0_cycle1_af2pred (protein)
chain: DPELIARTALSAAVMLEKGVAGTPEAALNAADGSALLLESKAESFGSEELKELAKKAKEAAKKIKADPEAGKKALREVAEELKKLAE
B3: d8r1_design_ppi_509_dldesign_0_cycle0_af2pred (protein)
chain: SDEKWAAAAAHMGAAQKAADAAVAAAAAGNTAAAKAAQAEAAAHYDKAAEEAKEYSPEAGAAMKSTREATVALINAKL
B4: d8r1_design_ppi_509_dldesign_0_cycle1_af2pred (protein)
chain: KDEHFDKMVEYLKKAQEAYNKAVAAAKAGDADAAKAALAKAQEYYDKAIKEAEKYSPEAGAAMKSTKEKSVAIANAAL
B5: d8r1_design_ppi_869_dldesign_0_cycle0_af2pred (protein)
chain: SEDAQSAVRFAQNTLETAKRKAAEDPARGRQIAANLATAAATAAAKFAGLPEAATLKALQAQAAALAAALA
B6: d8r1_design_ppi_671_dldesign_0_cycle1_af2pred (protein)
chain: AESYRAAAAAIAQAAADNPAGAADAAAALVAMAKMSSPEKAAAIAEGVEAVAEGAPADVRALLLAAAAEIKAIV
B7: d8r1_design_ppi_167_dldesign_0_cycle1_af2pred (protein)
chain: SKEERYKKAAEWLAETSKKAIALRKANPAVAPLAIKMHGAAAHAAAALVAGDEEKAEEYKKKSEEYLKEAEAAIA
B8: d8r1_design_ppi_134_dldesign_0_cycle1_af2pred (protein)
chain: AAAEAAREAVRAAAAAAREAAAKMSPSKAKAVESIVERTTRVADELIAAGDYRTAVRAAASAEAAAKTLLEVDK
B9: d8r1_design_ppi_1425_dldesign_0_cycle1_af2pred (protein)
chain: SVEERKKRAEAIAKRSRAVARALAAADPARGIALAESAAVSFEKWAELYPEIKEFAEALAAEHRALAAEIRAAA
B10: d8r1_design_ppi_869_dldesign_0_cycle1_af2pred (protein)
chain: SEEAQAAVRFARNLLEVARLRAEEDPARGRAIAANLEVAARTLAEKHAGLPEAEELRRLAAEAAALAAELA
B11: d8r1_design_ppi_1425_dldesign_0_cycle0_af2pred (protein)
chain: STESREKALKAISEKSKAKAKKLAAEDPAKGLALAKNAAKSFKDWAKADPETKETAEAQAKEHEALAKEIAAAA
B12: d8r1_design_ppi_286_dldesign_0_cycle1_af2pred (protein)
chain: SNEEKAEDLRFMARAVLGVGATASAAETAAFLNDVAAAAARLDPEAGAAVAAIGAAAAASGDAKAAAKAAAAVLEAAAEEFL
B13: d8r1_design_ppi_1318_dldesign_0_cycle1_af2pred (protein)
chain: SAAAAAAARGEAAVASLTATGAAIVAAAKKDPSEAASMVRAVKNLGQAYANRVPPEYAAKVLAVAATYAAQIAAIM
B14: d8r1_design_ppi_1265_dldesign_0_cycle1_af2pred (protein)
chain: SENEEAAKALTRAAEAAARYLAEKYGELAKEAAKLIAKAAEADAETAVKYLEEAVKLLDEAGKKTGATKETDALKAMAEKAAELKKA
B15: d8r1_design_ppi_1447_dldesign_0_cycle1_af2pred (protein)
chain: SEAEDIASFARMATTAAASAAKKDIASAKTLMDAVAKLPGAAAHVTAAGNAAIAAAATVDPARAAELAAYLAARLAAL
B16: d8r1_design_ppi_310_dldesign_0_cycle0_af2pred (protein)
chain: SRARALASIAALAELAAELAEENPASGAQLGKVVASALAALGLTDEAARVAAASPADLKAVMREVAAAARAAAAALA
B17: d8r1_design_ppi_1324_dldesign_0_cycle1_af2pred (protein)
chain: AAAKLAALKKEIKALIGAAAAYQIAKDSSKLDEYVAKANKLIALADKDPVAAAKETAKLAEEAGDEETAKKAKEAAKEAKKL
B18: d8r1_design_ppi_536_dldesign_0_cycle1_af2pred (protein)
chain: NKDKEIAELLLKLAEAAKEDPEKALKIAEEIEKLGNKEFGGALKTLLELAVAEKGKAGENAKAAAIVLSTSRAEDLLAK
B19: d8r1_design_ppi_1470_dldesign_0_cycle1_af2pred (protein)
chain: DAAAQAATALQGAKNALAAADLLEAEGTKGALLAAGSLYIAAGEQLATAYTLLGKPEEGKAVAAELNAKGKALLAAA
B20: d8r1_design_ppi_139_dldesign_0_cycle1_af2pred (protein)
chain: AKLIEELKKEAKAVKELAKKGAPAEELDAAVKKLGEAMTKLAKAMATMSPEEKAKARAALAEAAKAAIEAGEVAEKLRAA
B21: d8r1_design_ppi_482_dldesign_0_cycle0_af2pred (protein)
chain: STTDEMIEKIAKAAQEAMKLAKEGKYEEAYALLKKMAEEAAKVSESLGALAKGVAEAMKNWIDKYKAEKA
B22: d8r1_design_ppi_882_dldesign_0_cycle1_af2pred (protein)
chain: MTPEEAAAEARRIGDGAAAAIAASTDVATAKAIYDRAVTELTALAAAFPEVAHVASAELVKVAKAYIAKGDAL
B23: d8r1_design_ppi_1429_dldesign_0_cycle1_af2pred (protein)
chain: SSLKREEILRKTAEAMAEATLAKVRELAKEDPERARRALENMRALLALLGPVAAKIGEEAYARGLAIIAEIA
B24: d8r1_design_ppi_43_dldesign_0_cycle1_af2pred (protein)
chain: EEALKKASEALSEAARLAIKNPAYLPAFAATGAAYGKVLEAYKKSPEEAKKAAKELLALYEKEVAAAKAAL
B25: d8r1_design_ppi_540_dldesign_0_cycle1_af2pred (protein)
chain: DKKTETILAGMEAASNAAALLKKDPAAGGAYLLAKAKEVGAAVGNAADIVPAAAAAAADPATAAARLREFVSIVVSSVTS
B26: d8r1_design_ppi_1136_dldesign_0_cycle0_af2pred (protein)
chain: SAAAAARARTAAANAAALAKKMLEAGVSPENARALVEAAAARLTPEAGAALRAEGEALVAEYAARREAEAA
B27: d8r1_design_ppi_482_dldesign_0_cycle1_af2pred (protein)
chain: SESEEWIKEITDAANQAVALAKAGKTAEAYALLDATAAKAAAKSPSRGALAKGVADAMRVYIDKYAAKKA
B28: d8r1_design_ppi_87_dldesign_0_cycle1_af2pred (protein)
chain: SEEEFERRIAIAAEQLAAMDAALAAIKASGDAAEKQALLAQLRAAGEEMAKALGPAGAAIAEALLAQAEAALAA
B29: d8r1_design_ppi_345_dldesign_0_cycle1_af2pred (protein)
chain: ATAEATATKIKTGIEKMLKLSKELGKGALINAAAAAKASAKVMDKLLADPSITPAARAALTAARDEAEKAAKEAEAEAKKL
B30: d8r1_design_ppi_637_dldesign_0_cycle1_af2pred (protein)
chain: MTAEAAKAEVRARLEAAGERAAEAAKERGADYEAVLAAARSMAERAAADPDPEAALARGAEALAFLEALEKYYRE
B31: d8r1_design_ppi_1102_dldesign_0_cycle1_af2pred (protein)
chain: DAVREAGVAAAQAIKVALDEGDKELANAVSEAARAAVADPALAPLVKEGAELIIDPEKREQGRELVEKAVAAYKAAQ
B32: d8r1_design_ppi_753_dldesign_0_cycle0_af2pred (protein)
chain: SAEAQAALAGARAAVAGAELLVEVAEETGSQGALRAAKRAAEAAEEAARKAAELGAEEEARELEERAREVRERAEKLE
B33: d8r1_design_ppi_47_dldesign_0_cycle1_af2pred (protein)
chain: GQAALDAAAKRLDELTKEAEKASPNTGKAVEAIRDGSIRVATALFAAGDAARGRAALENGVAASEKLVEATKS
B34: d8r1_design_ppi_994_dldesign_0_cycle1_af2pred (protein)
chain: GKVEELEKKFREELQAAADLIAELRKADPELGKLAAKALAYALANPELGRKLAEEVAAKSPLGAKAAAEILALIETREELLKAEKEA
B35: d8r1_design_ppi_1481_dldesign_0_cycle1_af2pred (protein)
chain: SSDEDYAALVEGMALASQTYAQARALIAATGAAGGAQARALAQAAAAQLRAAGAKYPSRAAQYDALADGLVRTVTAAAA
B36: d8r1_design_ppi_882_dldesign_0_cycle0_af2pred (protein)
chain: MTPEEAAAAARAIGAAAAAAIAASTDLATAGALADAAFRALVALAAAFPEVAPVASAEMAAVAKAFIAKGDAL
B37: d8r1_design_ppi_1124_dldesign_0_cycle1_af2pred (protein)
chain: STATAAANAAAFSSKGAAVVGDKFAPSVESVLERVVELDPAAGLAAAEAVAAAAAAHPAVRAVAEAVAARARAAL
B38: d8r1_design_ppi_640_dldesign_0_cycle1_af2pred (protein)
chain: SEEEEKKYEELAKAGAAASKAGAVAAKHPDNPEIKKLADEAGKALSEAFTSDVETAKKLAEKVEALAKAAEALAA
B39: d8r1_design_ppi_1493_dldesign_0_cycle1_af2pred (protein)
chain: AAESEALRQQAIDLAQKAAEIAADDENAEEVKARIDAAIAHLQAGDYAAAAADLLAAAKLASPEARGYILKALLKAMEAA

Target: PDL1, Q9NZQ7
Sequence (Q9NZQ7 whole entry): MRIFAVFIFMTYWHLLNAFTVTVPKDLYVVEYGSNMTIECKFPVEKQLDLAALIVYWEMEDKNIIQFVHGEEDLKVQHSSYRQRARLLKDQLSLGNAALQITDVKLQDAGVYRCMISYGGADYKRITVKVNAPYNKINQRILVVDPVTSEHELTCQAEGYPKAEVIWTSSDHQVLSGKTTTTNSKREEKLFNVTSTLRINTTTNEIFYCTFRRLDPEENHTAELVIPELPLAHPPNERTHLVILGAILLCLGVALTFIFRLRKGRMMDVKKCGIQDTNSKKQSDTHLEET

| Binder | binding in a display sort |
| --- | --- |
| B1 | binds (active) |
| B2 | not found |
| B3 | not found |
| B4 | not found |
| B5 | not found |
| B6 | not found |
| B7 | not found |
| B8 | binds (active) |
| B9 | not found |
| B10 | binds (active) |
| B11 | not found |
| B12 | binds (active) |
| B13 | binds (active) |
| B14 | binds (active) |
| B15 | not found |
| B16 | not found |
| B17 | not found |
| B18 | not found |
| B19 | not found |
| B20 | not found |

| Binder | binding in a display sort |
| --- | --- |
| B21 | not found |
| B22 | not found |
| B23 | not found |
| B24 | not found |
| B25 | not found |
| B26 | binds (active) |
| B27 | binds (active) |
| B28 | not found |
| B29 | not found |
| B30 | not found |
| B31 | not found |
| B32 | not found |
| B33 | not found |
| B34 | not found |
| B35 | binds (active) |
| B36 | not found |
| B37 | not found |
| B38 | not found |
| B39 | binds (active) |
